Measured values: article doi:10.1101/2024.03.05.583629

molecular target: pT7_6His-AlfaTag-HOXD13 (human, UniProt P35453 263-343); assay: PADIT-seq; settings: dsDNA, one strand shown
Sequence (P35453 263-343): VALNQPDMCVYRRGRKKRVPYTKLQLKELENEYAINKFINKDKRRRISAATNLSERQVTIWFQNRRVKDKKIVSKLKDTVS

Sequence	binding signal [log2FC]
CTCGAGGATATCAAGATCTGGCCTCGGCATTTTAAAGGGAACCTCTAGCTAGCCGACTCACTATAGGGATAATCGCCCTGAGCAAAGACC	2.62 ± 0.0783
CTCGAGGATATCAAGATCTGGCCTCGGCATTTTAGCAGGAACCTCTAGCTAGCCGACTCACTATAGGGATAATCGCCCTGAGCAAAGACC	0.721 ± 0.101
CTCGAGGATATCAAGATCTGGCCTCGGCAACTTAAAAGGAACCTCTAGCTAGCCGACTCACTATAGGGATAATCGCCCTGAGCAAAGACC	0.617 ± 0.0872
CTCGAGGATATCAAGATCTGGCCTCGGCCTAGTAAAAGGAACCTCTAGCTAGCCGACTCACTATAGGGATAATCGCCCTGAGCAAAGACC	2.42 ± 0.0781
CTCGAGGATATCAAGATCTGGCCTCGGCCTTTTATGTGGAACCTCTAGCTAGCCGACTCACTATAGGGATAATCGCCCTGAGCAAAGACC	2.69 ± 0.0743
CTCGAGGATATCAAGATCTGGCCTCGGCATTTTACTGGGAACCTCTAGCTAGCCGACTCACTATAGGGATAATCGCCCTGAGCAAAGACC	2.8 ± 0.0813
CTCGAGGATATCAAGATCTGGCCTCGGCATTTTAAGGGGAACCTCTAGCTAGCCGACTCACTATAGGGATAATCGCCCTGAGCAAAGACC	1.95 ± 0.0802
CTCGAGGATATCAAGATCTGGCCTCGGCGAAATAAAAGGAACCTCTAGCTAGCCGACTCACTATAGGGATAATCGCCCTGAGCAAAGACC	1.47 ± 0.0776
CTCGAGGATATCAAGATCTGGCCTCGGCCGCTTAAAAGGAACCTCTAGCTAGCCGACTCACTATAGGGATAATCGCCCTGAGCAAAGACC	0.46 ± 0.0911
CTCGAGGATATCAAGATCTGGCCTCGGCTGACTAAAAGGAACCTCTAGCTAGCCGACTCACTATAGGGATAATCGCCCTGAGCAAAGACC	-0.535 ± 0.11
CTCGAGGATATCAAGATCTGGCCTCGGCCTTTTATTTGGAACCTCTAGCTAGCCGACTCACTATAGGGATAATCGCCCTGAGCAAAGACC	2.69 ± 0.0648
CTCGAGGATATCAAGATCTGGCCTCGGCCCACTAAAAGGAACCTCTAGCTAGCCGACTCACTATAGGGATAATCGCCCTGAGCAAAGACC	1.42 ± 0.114
CTCGAGGATATCAAGATCTGGCCTCGGCTCTCTAAAAGGAACCTCTAGCTAGCCGACTCACTATAGGGATAATCGCCCTGAGCAAAGACC	0.412 ± 0.105
CTCGAGGATATCAAGATCTGGCCTCGGCCCCTGGGCGGGAACCTCTAGCTAGCCGACTCACTATAGGGATAATCGCCCTGAGCAAAGACC	-0.981 ± 0.122
CTCGAGGATATCAAGATCTGGCCTCGGCCCGGTAAAAGGAACCTCTAGCTAGCCGACTCACTATAGGGATAATCGCCCTGAGCAAAGACC	0.409 ± 0.0951
CTCGAGGATATCAAGATCTGGCCTCGGCATGCCACGCGGAACCTCTAGCTAGCCGACTCACTATAGGGATAATCGCCCTGAGCAAAGACC	-1.08 ± 0.113
CTCGAGGATATCAAGATCTGGCCTCGGCATTTTAGCTGGAACCTCTAGCTAGCCGACTCACTATAGGGATAATCGCCCTGAGCAAAGACC	-0.225 ± 0.108
CTCGAGGATATCAAGATCTGGCCTCGGCGCGTATGCGGGAACCTCTAGCTAGCCGACTCACTATAGGGATAATCGCCCTGAGCAAAGACC	-1.09 ± 0.121
CTCGAGGATATCAAGATCTGGCCTCGGCGCGTTAGCGGGAACCTCTAGCTAGCCGACTCACTATAGGGATAATCGCCCTGAGCAAAGACC	-0.986 ± 0.133
CTCGAGGATATCAAGATCTGGCCTCGGCTTTTTAGTCGGAACCTCTAGCTAGCCGACTCACTATAGGGATAATCGCCCTGAGCAAAGACC	-0.553 ± 0.126
CTCGAGGATATCAAGATCTGGCCTCGGCGTTTTAAAGGGAACCTCTAGCTAGCCGACTCACTATAGGGATAATCGCCCTGAGCAAAGACC	2.48 ± 0.082
CTCGAGGATATCAAGATCTGGCCTCGGCGTTTTAGCTGGAACCTCTAGCTAGCCGACTCACTATAGGGATAATCGCCCTGAGCAAAGACC	-0.719 ± 0.136
CTCGAGGATATCAAGATCTGGCCTCGGCCGCCCATTCGGAACCTCTAGCTAGCCGACTCACTATAGGGATAATCGCCCTGAGCAAAGACC	-0.894 ± 0.121
CTCGAGGATATCAAGATCTGGCCTCGGCTTCCTAAAAGGAACCTCTAGCTAGCCGACTCACTATAGGGATAATCGCCCTGAGCAAAGACC	-0.635 ± 0.152
CTCGAGGATATCAAGATCTGGCCTCGGCGCGTAAGCGGGAACCTCTAGCTAGCCGACTCACTATAGGGATAATCGCCCTGAGCAAAGACC	-0.575 ± 0.113
CTCGAGGATATCAAGATCTGGCCTCGGCGTTTTACACGGAACCTCTAGCTAGCCGACTCACTATAGGGATAATCGCCCTGAGCAAAGACC	2.15 ± 0.0769
